The list is not random: actives were taken first. Their share in the collection is about 1.3%.
EPAC1 ag = qHTS for Agonist of cAMP-regulated guanine nucleotide exchange factor 3 (EPAC1): primary screen | EPAC1 agonist qHTS, biochemical assay; response scale: 100% = response to 6.5 mM cAMP | Potency, µM (titrated, usually from 154 µM), without a hit: at the top dose activation, usual class: activators | 360,000 tested, 0.073% active; further: nearly all actives have a fitted effect of over 60% in size
Target sequence (O95398 whole entry, looked up): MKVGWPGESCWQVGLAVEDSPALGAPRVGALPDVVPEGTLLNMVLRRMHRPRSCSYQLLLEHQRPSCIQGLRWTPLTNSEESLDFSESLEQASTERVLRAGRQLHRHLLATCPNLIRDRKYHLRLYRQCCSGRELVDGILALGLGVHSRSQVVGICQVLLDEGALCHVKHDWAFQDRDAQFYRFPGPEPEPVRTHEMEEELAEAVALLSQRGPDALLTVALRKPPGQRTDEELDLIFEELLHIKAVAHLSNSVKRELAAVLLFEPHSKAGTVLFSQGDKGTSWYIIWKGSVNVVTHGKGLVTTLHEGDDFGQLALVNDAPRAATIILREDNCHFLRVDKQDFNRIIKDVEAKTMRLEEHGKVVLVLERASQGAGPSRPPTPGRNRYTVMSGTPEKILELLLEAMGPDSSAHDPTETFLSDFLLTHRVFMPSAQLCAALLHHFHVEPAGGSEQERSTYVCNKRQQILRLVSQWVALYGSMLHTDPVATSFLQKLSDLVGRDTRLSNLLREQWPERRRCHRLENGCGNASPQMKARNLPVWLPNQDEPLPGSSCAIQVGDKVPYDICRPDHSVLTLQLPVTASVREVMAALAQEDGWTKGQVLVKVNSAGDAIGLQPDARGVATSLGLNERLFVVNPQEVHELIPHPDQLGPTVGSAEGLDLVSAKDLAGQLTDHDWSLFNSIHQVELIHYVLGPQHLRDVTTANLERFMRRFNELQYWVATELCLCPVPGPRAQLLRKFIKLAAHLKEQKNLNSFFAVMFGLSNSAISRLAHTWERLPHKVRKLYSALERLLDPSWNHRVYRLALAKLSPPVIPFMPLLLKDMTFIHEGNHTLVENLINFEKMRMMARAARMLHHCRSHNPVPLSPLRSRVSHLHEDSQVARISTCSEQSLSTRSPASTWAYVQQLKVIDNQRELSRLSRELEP
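Normalized to 6.5 mM cAMP, activity reflects EPAC1-catalysed release of BODIPY-GDP from Rap1B, followed kinetically over 30 min at 480 nm excitation, 540 nm emission. Reaction contained 100 nM EPAC1, 250 nM Rap1B-BODIPY-GDP, 50 uM GDP.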
EPAC2 antag = qHTS for Antagonist of cAMP-regulated guanine nucleotide exchange factor 2 (EPAC2): primary screen | Rap guanine nucleotide exchange factor 4 (Homo sapiens), Q8WZA2 | EPAC2 GEF exchange of Rap1B-BODIPY-GDP, fluorescence | Potency, µM (series often up to 114 µM), for inactives: at the top dose activity, negative = inhibition, most hits filed as inhibitors | 360,000 tested, 0.18% active; further: on the % scale 0 is the no-effect control and ±100 the full control effect; nearly all actives have a fitted effect of over 45% in size
RGS4 inhibitor = Inhibitors of Regulator of G Protein Signaling (RGS) 4: qHTS; Regulator of G-protein signaling 4 (Homo sapiens), P49798; Potency, µM (top dose mostly 114 µM), for the others: top-dose activity change, negative = inhibition, hits mostly inhibitors; AID 504845, 2011; Transcreener GDP fluorescence polarization, RGS4-accelerated GTP hydrolysis; 390,000 tested, 0.039% active; further: on the % scale 0 is the no-effect control and ±100 the full control effect; nearly all actives have a fitted effect of over 75% in size
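MLSMR compounds (23 nl, pin-transferred) preincubated 10 min at room temperature with a 500nM (2x) first reagent, then RGS4 at 900nM (2x) plus Transcreener GDP mix added; fluorescence polarization (620/688 nm) read before and after 90 min at 30 °C.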
EPAC1 antagonist = qHTS for Antagonist of cAMP-regulated guanine nucleotide exchange factor 3 (EPAC1): primary screen; Rap guanine nucleotide exchange factor 3 (Homo sapiens), O95398; EPAC1 GEF assay, Rap1b-BODIPY-GDP exchange fluorescence; Potency, µM (highest dose often 115 µM), without a hit: at the top dose activity change, negative = inhibition, hits mostly inhibitors; 360,000 tested, 0.14% active;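 further: plate controls were vehicle for no effect and positive control for full effect; nearly all actives have a fitted effect of over 50% in size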
EPAC2 agonist = qHTS for Agonist of cAMP-regulated guanine nucleotide exchange factor 4 (EPAC2): primary screen. EPAC2 activation, biochemical qHTS; response scale: 100% = 6.5 mM cAMP response. Potency, µM (series often up to 154 µM), for inactives: at the top dose activation, hits mostly activators. 360,000 tested, 0.079% active; further: nearly all actives have a fitted effect of over 50% in size
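Readout is BODIPY fluorescence (480 nm excitation, 540 nm emission), which falls as labeled GDP is exchanged off Rap1B. EPAC2 at 100 nM acted on 250 nM RAP1B-BODIPY-GDP with 50 uM GDP present.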
BRCA1 expr act = qHTS Assay to Identify Small Molecule Activators of BRCA1 Expression; MCF7-BRCA1-FFLuc reporter, luminescence, 48 h; response scale: scaled: vehicle 0%, 10 µM genistein 100%; Potency, µM (series often up to 46.1 µM), for inactives: at the highest dose activation, actives largely listed as activators; 380,000 tested, 1.1% active; AID 624202, 2012; further: nearly all actives have a fitted effect of over 80% in size
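Luminescence from a BRCA1-driven firefly luciferase in MCF7 cells was read after 48 h compound exposure at 37 C. Data normalized against DMSO and a 10microM genistein activation control, then curve-fitted across the titration.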
Starred values were filed as active, the others as inactive; ? = inconclusive; nt = no result shown; [ ] = dose if it differs, or a comment. The call rests on the fitted dose curve; in most records, active means well fitted curve in the direction sought with a large enough effect; inconclusive means small, poorly fitted or top-dose-only effect, or another doubt; inactive means no such curve, though single readings can be large; an effect the other way counts as inactive or inconclusive. Potency means the concentration at half of the fitted maximal effect.

SMILES	EPAC1 ag	EPAC2 antag	RGS4 inhibitor	EPAC1 antagonist	EPAC2 agonist	BRCA1 expr act
O=C(c1ccc(F)cc1)c1cnc(Nc2ccccc2)s1	-11%	7%	-37%	8%	6%	2µM*
Cc1cccc(-c2nnc(-c3cccc(NC(=O)Cc4cccs4)c3)o2)c1	25%	-4%	0%	2%	11%	13µM*
O=C(Nc1ccc2c(c1)C(=O)c1ccccc1-2)c1ccccc1	-1%	2%	-27%	-8%	0%	2.8µM*
CCCCC1(C(=O)OCC)CC(CSC(=N)N)OC1=O (configuration not stated)	7%	3%	-8%	3%	8%	4%
CCSc1nc(C)cc(C)c1S(=O)(=O)c1ccccc1C	7%	?	-11%	-6%	15%	-29%
CCn1c(O)c(/C=N/N=C/c2ccc(OC)cc2)c2cc(C3=NNC(=O)CC3)ccc21	11%	11%	12%	?	100µM*	-6%
O=C(Nc1ccc2c(c1)OCO2)c1cncc(Br)c1	1%	-11%	-7%	-11%	-5%	10µM*
NC(=O)c1ncn([C@@H]2O[C@H](CNCc3cccc4c3sc3ccccc34)[C@@H](O)[C@H]2O)n1	-1%	-4%	-2%	-11%	6%	11%
CCCCNC(=O)C(=O)N/N=C/c1ccc(OCc2ccccc2)cc1	-13%	21%	13%	-19%	2%	-2%
COc1cccc(-c2nnc(-c3ccc(C(F)(F)F)cc3)o2)c1	-7%	3%	-9%	7%	1%	13µM*
COC(=O)CSc1nnc(COc2ccc3ccccc3c2)o1	8%	-12%	-23%	-6%	12%	-3%
O=[N+]([O-])c1ccc2nonc2c1Nc1cccc(F)c1	8%	-5%	12%	?	2%	-7%
O=S1(=O)C=C(Oc2ccc3ccccc3c2)c2ccccc21	5%	25µM*	-9%	-1%	11%	6%
O=C(Cn1ncc2c3ccccc3n(Cc3ccc(F)cc3)c2c1=O)NCc1cccs1	nt	nt	3%	nt	nt	nt
O=C(Nc1nc2ccccc2s1)c1c(F)cccc1Cl	-1%	-5%	-6%	-25%	2%	10µM*
CCCCCCCCCCCCCCCCCCNc1ccn(C2OC(COP(=O)(O)OCC3OC(n4cc(F)c(=O)[nH]c4=O)CC3O)C(O)C2O)c(=O)n1 (configuration not stated)	-35%	4%	?	22µM*	9%	-58%
C#CCn1c(C)cc(C)c(S(=O)(=O)c2ccccc2)c1=O	12%	-1%	-26%	-3%	7%	13µM*
CC1CN(C2=CC(=O)CCC2)CC(C)O1 (configuration not stated)	8%	-19%	8%	6%	8%	-1%
Cc1cc(C(=O)NCc2cccs2)cs1	-1%	19%	8%	-2%	7%	10µM*
c1cc2c(cc1CN1CCOCC1)OCO2	2%	-2%	15%	5%	1%	1%
O=C(CCC(=O)N1CCN(c2ccc(F)cc2)CC1)N1CCN(c2ccc(F)cc2)CC1	-2%	2%	-20%	-8%	4%	-8%
O=C(Cc1ccccc1)N/N=C/c1ccc2c(c1)OCO2	3%	1%	-27%	-6%	11%	1.3µM*
CC1=CC(C)(C)[N+](C)(C)c2ccccc21	2%	3%	-13%	4%	-2%	-29%
CC(C)(C)c1nnc(NC(=O)c2ccc3c(c2)OCO3)s1	0%	5%	?	6%	11%	?
CCNC(=O)c1sc2cc(C)ccc2c1Cl	4%	-20%	5%	19%	15%	7.1µM*
SMILES	EPAC1 ag	EPAC2 antag	RGS4 inhibitor	EPAC1 antagonist	EPAC2 agonist	BRCA1 expr act
Cc1ccc(NC(=O)COc2ccc3c(c2)OCO3)c(Cl)c1	-1%	5%	19%	6%	2%	14µM*
COc1cc(Cl)ccc1OCc1cc(C(=O)N2CCN(C)CC2)no1	1%	0%	0%[56.9 µM]	14%	1%	15%
Cc1c(N)c(C(C)(C)C)cc(C(C)(C)C)c1[N+](=O)[O-]	-16%	-18%	-33%	-17%	-1%	-54%
COc1ccc(S(=O)(=O)N2CCC(C(=O)NCc3cccnc3)CC2)cc1Cl	-1%	15%	-7%	5%	3%	-16%
Cc1ccc(/C=C/C(=O)Nc2ncc(C)s2)o1	1%	1%	-22%	-11%	9%	3.2µM*
CCC1CCCCN1C(=O)CSc1nnc(-c2cccc(Cl)c2)o1 (configuration not stated)	3%	-3%	-22%	-20%	15%	10µM*
CC(Oc1ccc(Cl)cc1Cl)c1ccn[nH]1 (configuration not stated)	-6%	45µM*	9%	-16%	12%	18%
C=Cc1ncc(OC)c2c1[nH]c1ccccc12	5%	-24%	2%	-27%	12%	-86%
CCOc1ccccc1/C=N/NC(=O)c1cc(C(C)C)[nH]n1	5%	2%	-13%	-16%	7%	-14%
COc1ccc(N2Cc3ccccc3C2)cc1Cl	-11%	-8%	-12%	9%	9%	6%
CCCN(CCC)CCCNC(=O)c1cc2c(=O)[nH]c3ccccc3c2n1C	7%	8%	20%	-8%	10%	-4%
COCCNC(=O)c1cccc(OC2CCN(Cc3cccc(C(C)=O)c3)CC2)c1	20%	8%	17%	4%	16%	2%
O=S(=O)(Nc1nc(-c2sccc2Cl)cs1)c1cc(Cl)ccc1Cl	-12%	50µM*	-22%	79µM*	-24%	3%
COc1ccc(C(=O)Nc2nc3ccc(S(C)(=O)=O)cc3s2)cc1	1%	4%	-25%	3%	-7%	25%
CCCCCOc1ccc(CSc2ncn[nH]2)cc1	7%	-16%	-4%	-11%	6%	2.8µM*
CC1Cc2ccccc2N1C(=O)COc1ccc2c(c1)OCO2 (configuration not stated)	7%	-2%	24%	-12%	8%	3.2µM*
O=C(NCCSc1ccccc1)c1cncc(Br)c1	-8%	15%	-11%	-3%	-2%	7.9µM*

Compound activity from PubChem.
